{
  "source": "paper PMC4336329",
  "about": "(PLoS ONE, 2015)",
  "note": "Out of some 310,000 compounds screened, about 14,000 (4.5%) showed an effect of 50% or more. The effect is printed as a negative number. For the sample, strong results were picked, then their nearest neighbours and some compounds at random.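 Also: peak tail current of the secondary pulse compared with the same well before compound.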",
  "data": [
    {"biological_target": "human ether-à-go-go-related gene (hERG) potassium channel (human, UniProt Q12809)", "sequence (Q12809 whole entry, looked up)": "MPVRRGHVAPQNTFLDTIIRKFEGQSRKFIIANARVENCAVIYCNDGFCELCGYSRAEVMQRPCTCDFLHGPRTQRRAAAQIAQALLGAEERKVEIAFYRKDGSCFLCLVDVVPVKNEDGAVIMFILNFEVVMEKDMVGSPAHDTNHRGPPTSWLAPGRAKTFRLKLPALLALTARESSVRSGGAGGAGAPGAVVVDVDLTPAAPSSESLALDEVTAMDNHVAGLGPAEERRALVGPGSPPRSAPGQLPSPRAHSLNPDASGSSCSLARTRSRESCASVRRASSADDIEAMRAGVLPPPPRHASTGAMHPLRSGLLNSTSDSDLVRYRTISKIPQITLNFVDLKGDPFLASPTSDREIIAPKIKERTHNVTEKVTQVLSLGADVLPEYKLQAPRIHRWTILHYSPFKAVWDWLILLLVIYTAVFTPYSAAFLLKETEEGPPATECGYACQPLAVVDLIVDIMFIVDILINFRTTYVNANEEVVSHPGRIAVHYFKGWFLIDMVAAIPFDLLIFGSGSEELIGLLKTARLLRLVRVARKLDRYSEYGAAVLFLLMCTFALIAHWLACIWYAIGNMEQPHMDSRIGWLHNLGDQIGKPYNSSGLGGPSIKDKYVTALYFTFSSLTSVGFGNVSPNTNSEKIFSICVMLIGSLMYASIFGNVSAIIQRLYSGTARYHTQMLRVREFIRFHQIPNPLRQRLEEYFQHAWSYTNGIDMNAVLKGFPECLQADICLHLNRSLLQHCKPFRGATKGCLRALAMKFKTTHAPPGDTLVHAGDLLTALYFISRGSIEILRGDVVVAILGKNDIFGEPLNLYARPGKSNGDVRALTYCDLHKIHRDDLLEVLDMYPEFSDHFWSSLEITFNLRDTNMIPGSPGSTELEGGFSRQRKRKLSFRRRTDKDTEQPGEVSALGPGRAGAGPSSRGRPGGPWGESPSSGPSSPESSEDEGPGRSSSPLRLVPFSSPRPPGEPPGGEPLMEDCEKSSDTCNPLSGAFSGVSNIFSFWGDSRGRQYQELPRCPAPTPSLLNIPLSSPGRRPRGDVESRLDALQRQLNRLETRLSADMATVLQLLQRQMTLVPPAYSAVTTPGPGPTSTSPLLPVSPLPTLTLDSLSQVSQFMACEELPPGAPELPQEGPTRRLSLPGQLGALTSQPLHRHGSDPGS", "test": "primary screen, population patch clamp on CHO cells stably expressing hERG; higher = less effect of the substance", "units": {"hERG current change (%, negative = inhibition) at 10uM": "%"}, "values": [
      {"smiles": "O=C(CSc1nc2c(cnn2-c2cccc(Cl)c2)c(=O)[nH]1)NCCC1=CCCCC1", "hERG current change (%, negative = inhibition) at 10uM": -16.7},
      {"smiles": "O=C(CCl)Nc1cccc(Oc2ccccc2)c1", "hERG current change (%, negative = inhibition) at 10uM": -22.4},
      {"smiles": "COCCN(C(=O)COC(=O)c1ccccc1Oc1ccccc1)c1c(N)n(Cc2ccccc2)c(=O)[nH]c1=O", "hERG current change (%, negative = inhibition) at 10uM": -21.6},
      {"smiles": "O=C(O)COCC(=O)N1CCCN(c2nccc(C(F)(F)F)n2)CC1", "hERG current change (%, negative = inhibition) at 10uM": 17.7},
      {"smiles": "CN1/C(=C/c2cccc[n+]2CCO)Sc2ccccc21.[I-]", "hERG current change (%, negative = inhibition) at 10uM": 12.4},
      {"smiles": "COc1ccc(S(=O)(=O)N2CCC(C(=O)N3CCc4ccccc4C3)CC2)cc1C", "hERG current change (%, negative = inhibition) at 10uM": -19.7},
      {"smiles": "CC(=O)N1CCN(c2ccccc2NC(=O)c2cc(Br)ccc2Cl)CC1", "hERG current change (%, negative = inhibition) at 10uM": -66.6},
      {"smiles": "O=C(NCc1nc2ccccc2[nH]1)C1=C[C@H](c2ccccc2)C[C@H](OCCCCO)O1", "hERG current change (%, negative = inhibition) at 10uM": -36.3},
      {"smiles": "CC(O)c1nc2ccccc2n1CC(=O)Nc1ccc2c(c1)OCCO2", "note": "(stereo not shown)", "hERG current change (%, negative = inhibition) at 10uM": -4.28},
      {"smiles": "Cc1oc2cc(O)cc(O)c2c(=O)c1-c1ccc2c(c1)OCCCO2", "hERG current change (%, negative = inhibition) at 10uM": 3.88},
      {"smiles": "O=C(COC(=O)C1CCC1)Nc1ccccc1Sc1ccccc1", "hERG current change (%, negative = inhibition) at 10uM": 7.34},
      {"smiles": "Cc1ccc(S(=O)(=O)NCC(=O)NCC(=O)OC(C(=O)NC(N)=O)C(C)C)cc1C", "note": "(stereo not shown)", "hERG current change (%, negative = inhibition) at 10uM": 8.86},
      {"smiles": "COc1ccc(/C(O)=C2/C(=O)C(=O)N(CC3CCCO3)C2c2ccc(OC)c(OC)c2)cc1", "note": "(stereo not shown)", "hERG current change (%, negative = inhibition) at 10uM": 1.45},
      {"smiles": "CCOc1nc(NCCO)nc(Nc2ccc([N+](=O)[O-])cc2)n1", "hERG current change (%, negative = inhibition) at 10uM": -9.66},
      {"smiles": "COc1ccc(-c2nn(-c3ccccc3)cc2/C=N/N2C(=O)CSC2=S)cc1", "hERG current change (%, negative = inhibition) at 10uM": -6.34},
      {"smiles": "CCOC(=O)c1sc(=S)n(C)c1NC(=O)c1ccc(OC)cc1", "hERG current change (%, negative = inhibition) at 10uM": 17.4},
      {"smiles": "CN(C)S(=O)(=O)c1cccc(NC(=O)COC(=O)C2CCN(C(=O)c3ccc(F)cc3)CC2)c1", "hERG current change (%, negative = inhibition) at 10uM": -50.8},
      {"smiles": "COc1cc2cc(Oc3ccc4ccc(=O)oc4c3)c(=O)oc2cc1OC(C)=O", "hERG current change (%, negative = inhibition) at 10uM": 0.234},
      {"smiles": "Cc1ccc(C(=O)NCCc2ccc(S(=O)(=O)N3CCCC3)cc2)cc1", "hERG current change (%, negative = inhibition) at 10uM": -0.599},
      {"smiles": "CCOc1ccc(CCNC(=O)c2ccc(S(=O)(=O)N3CCCC3)cc2)cc1OCC", "hERG current change (%, negative = inhibition) at 10uM": -8.47},
      {"smiles": "COc1cc(C)ccc1OCCOCCOc1cccc2ccc(C)nc12.O=C(O)C(=O)O", "hERG current change (%, negative = inhibition) at 10uM": -29.3},
      {"smiles": "O=C(Nc1ccc(Cl)cc1)N1CCCN(Cc2ccc(F)cc2)C1", "hERG current change (%, negative = inhibition) at 10uM": -75.4},
      {"smiles": "COc1ccc(N(CC(=O)NCCSCc2ccco2)S(=O)(=O)c2ccccc2)cc1", "hERG current change (%, negative = inhibition) at 10uM": -9.08},
      {"smiles": "COc1ccc(-n2cnnc2SCC(=O)Nc2cc(S(=O)(=O)N3CCCCC3)ccc2C)cc1", "hERG current change (%, negative = inhibition) at 10uM": -84},
      {"smiles": "CN1CCN(CCNC(=O)Nc2ccccc2C(F)(F)F)CC1", "hERG current change (%, negative = inhibition) at 10uM": 3.26},
      {"smiles": "CCOC(=O)CSc1nc(C)cc(C)n1", "hERG current change (%, negative = inhibition) at 10uM": 7.29},
      {"smiles": "COc1ccc([N+](=O)[O-])cc1N(CC(O)CN(C)C)S(=O)(=O)c1ccccc1", "note": "(stereo not shown)", "hERG current change (%, negative = inhibition) at 10uM": 5.54},
      {"smiles": "O=C(C[n+]1ccc(C(=O)c2ccccc2)cc1)Nc1ccc(C(F)(F)F)cc1.[Cl-]", "hERG current change (%, negative = inhibition) at 10uM": -11.6},
      {"smiles": "CCN1CCN(C(=S)c2ccc(OC)cc2)CC1", "hERG current change (%, negative = inhibition) at 10uM": -64.8},
      {"smiles": "CCCNC(=O)c1onc(CSc2ccc(F)cc2)c1C(=O)NCCC", "hERG current change (%, negative = inhibition) at 10uM": 5.35},
      {"smiles": "Cc1nc(CNC(=O)CC2C(=O)NCCN2Cc2cccc(Oc3ccccc3)c2)cs1", "note": "(stereo not shown)", "hERG current change (%, negative = inhibition) at 10uM": 10.4},
      {"smiles": "COC(=O)c1ccc(CSc2nc3c(cnn3-c3ccc(F)cc3)c(=O)[nH]2)o1", "hERG current change (%, negative = inhibition) at 10uM": 13.1},
      {"smiles": "COc1cc(/C=N/NC(=O)c2csc3c2CCCC3)ccc1OCCN1CCOCC1", "hERG current change (%, negative = inhibition) at 10uM": -31.9},
      {"smiles": "Cc1cc2oc(=O)c(CC(=O)NCCCN(C)C)c(C)c2c2occ(C(C)(C)C)c12", "hERG current change (%, negative = inhibition) at 10uM": -69.1},
      {"smiles": "O=[N+]([O-])c1ccc(N2CCN(C(=S)NC3CCCCC3)CC2)cc1", "hERG current change (%, negative = inhibition) at 10uM": -53},
      {"smiles": "O=C(c1ccc(F)cc1)N1CCC(N2CCCCCC2)CC1", "hERG current change (%, negative = inhibition) at 10uM": -26},
      {"smiles": "CCN(CC)CCOc1ncnc2c1oc1ccccc12", "hERG current change (%, negative = inhibition) at 10uM": -39.1},
      {"smiles": "O=C(NCc1cccnc1)C1CCCCN1S(=O)(=O)c1ccc(F)cc1", "note": "(stereo not shown)", "hERG current change (%, negative = inhibition) at 10uM": -20.9},
      {"smiles": "CCCCn1c(CCCNC(=O)CC)nc2ccccc21", "hERG current change (%, negative = inhibition) at 10uM": -37.3},
      {"smiles": "COc1ccc(NN=Nc2ccc([N+](=O)[O-])cc2)cc1", "hERG current change (%, negative = inhibition) at 10uM": 19.1},
      {"smiles": "CCOC(=O)CSc1nnc(-c2cccs2)n1-c1ccccc1", "hERG current change (%, negative = inhibition) at 10uM": -42.8},
      {"smiles": "Cc1ccc2nsnc2c1S(=O)(=O)Nc1cccc2nsnc12", "hERG current change (%, negative = inhibition) at 10uM": -0.692},
      {"smiles": "Cn1c(=O)c2sccc2n2c(CCCC(=O)NCc3ccco3)nnc12", "hERG current change (%, negative = inhibition) at 10uM": -1.92},
      {"smiles": "COc1ccc(Cc2nc3ccc(C(=O)NCCSC)cc3o2)cc1", "hERG current change (%, negative = inhibition) at 10uM": 6.36},
      {"smiles": "O=C(NO)c1ccc(OC(F)F)cc1", "hERG current change (%, negative = inhibition) at 10uM": 7.91},
      {"smiles": "Cl.O=C(CN1CCCC1)Nc1ccc2c(c1)CCC2", "hERG current change (%, negative = inhibition) at 10uM": -1.69}
    ]}
  ]
}
